Inconclusive results are not listed. This is one part of the list. Entries that show only a call come without a potency. Active and inactive are the calls of the source. Unless noted, calls follow the shape of the dose curve; as a rule, active = well fitted curve in the direction sought with a large enough effect; inconclusive = small, poorly fitted or top-dose-only effect, or another doubt; inactive = no such curve, though single readings can be large; an effect the other way counts as inactive or inconclusive.
Legend:
[1] = target: Rap guanine nucleotide exchange factor 3 (Homo sapiens) (UniProt O95398); assay: Confirmatory qHTS for antagonist of cAMP-regulated guanine nucleotide exchange factor 3 (EPAC1) (AID 1645880); details: EPAC1 Rap1B-BODIPY-GDP exchange, fluorescence; activity, negative = inhibition: at 115 µM (top of the series); also: nearly all actives have a fitted effect of over 55% in size; also: potency is read from the fitted curve at half-maximal effect
Sequence of Rap guanine nucleotide exchange factor 3 (Homo sapiens) (O95398 whole entry, looked up): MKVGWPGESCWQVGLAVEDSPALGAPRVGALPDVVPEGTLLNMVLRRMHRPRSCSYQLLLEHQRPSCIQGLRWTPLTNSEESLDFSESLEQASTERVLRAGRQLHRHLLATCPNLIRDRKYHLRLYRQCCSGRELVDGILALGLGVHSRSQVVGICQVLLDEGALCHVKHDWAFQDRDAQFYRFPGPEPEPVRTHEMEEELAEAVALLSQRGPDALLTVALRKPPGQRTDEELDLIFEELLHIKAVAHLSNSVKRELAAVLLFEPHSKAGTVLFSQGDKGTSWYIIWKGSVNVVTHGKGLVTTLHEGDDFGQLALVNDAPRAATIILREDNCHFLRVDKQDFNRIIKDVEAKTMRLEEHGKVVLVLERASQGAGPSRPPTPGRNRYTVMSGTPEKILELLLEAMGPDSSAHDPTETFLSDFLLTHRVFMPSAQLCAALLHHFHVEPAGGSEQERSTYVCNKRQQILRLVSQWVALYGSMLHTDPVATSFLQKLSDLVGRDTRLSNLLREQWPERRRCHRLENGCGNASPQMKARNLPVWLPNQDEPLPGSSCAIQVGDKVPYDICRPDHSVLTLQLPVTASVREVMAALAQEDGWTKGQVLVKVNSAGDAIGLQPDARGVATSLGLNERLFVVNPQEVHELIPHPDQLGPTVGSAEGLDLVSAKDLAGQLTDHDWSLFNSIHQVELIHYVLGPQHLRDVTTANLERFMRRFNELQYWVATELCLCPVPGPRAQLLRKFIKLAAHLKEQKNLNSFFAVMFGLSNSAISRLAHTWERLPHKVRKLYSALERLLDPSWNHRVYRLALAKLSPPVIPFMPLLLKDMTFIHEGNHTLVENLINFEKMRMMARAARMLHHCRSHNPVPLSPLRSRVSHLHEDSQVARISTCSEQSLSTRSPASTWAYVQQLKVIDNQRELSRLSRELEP
Summary of the method: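 Released BODIPY-GDP fluoresces less than Rap1-bound BODIPY-GDP; the signal is followed at 480/540 nm at 5-min intervals over 30 min, after 5 min at room temperature. Reactions contain 100 nM EPAC1, 250 nM RAP1B-BODIPY-GDP and 50 uM GDP; results are normalized to ATA and DMSO.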

[2] = target: Rap guanine nucleotide exchange factor 3 (Homo sapiens) (UniProt O95398); assay: Confirmatory qHTS for agonist of cAMP-regulated guanine nucleotide exchange factor 3 (EPAC1) (AID 1645881); also: nearly all actives have a fitted effect of over 75% in size; also: potency is read from the fitted curve at half-maximal effect;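 as to activation: EPAC1 catalysed release of BODIPY-GDP from Rap1B seen as fluorescence loss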
[3] = target: Rap guanine nucleotide exchange factor 4 (Homo sapiens) (UniProt Q8WZA2); assay: Confirmatory qHTS for agonist of cAMP-regulated guanine nucleotide exchange factor 4 (EPAC2) (AID 1645884);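 also: nucleotide exchange releases bodipy-GDP from Rap1 and this lowers its fluorescence; nearly all actives have a fitted effect of over 65% in size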; also: potency is read from the fitted curve at half-maximal effect
Sequence of Rap guanine nucleotide exchange factor 4 (Homo sapiens) (Q8WZA2 whole entry, looked up): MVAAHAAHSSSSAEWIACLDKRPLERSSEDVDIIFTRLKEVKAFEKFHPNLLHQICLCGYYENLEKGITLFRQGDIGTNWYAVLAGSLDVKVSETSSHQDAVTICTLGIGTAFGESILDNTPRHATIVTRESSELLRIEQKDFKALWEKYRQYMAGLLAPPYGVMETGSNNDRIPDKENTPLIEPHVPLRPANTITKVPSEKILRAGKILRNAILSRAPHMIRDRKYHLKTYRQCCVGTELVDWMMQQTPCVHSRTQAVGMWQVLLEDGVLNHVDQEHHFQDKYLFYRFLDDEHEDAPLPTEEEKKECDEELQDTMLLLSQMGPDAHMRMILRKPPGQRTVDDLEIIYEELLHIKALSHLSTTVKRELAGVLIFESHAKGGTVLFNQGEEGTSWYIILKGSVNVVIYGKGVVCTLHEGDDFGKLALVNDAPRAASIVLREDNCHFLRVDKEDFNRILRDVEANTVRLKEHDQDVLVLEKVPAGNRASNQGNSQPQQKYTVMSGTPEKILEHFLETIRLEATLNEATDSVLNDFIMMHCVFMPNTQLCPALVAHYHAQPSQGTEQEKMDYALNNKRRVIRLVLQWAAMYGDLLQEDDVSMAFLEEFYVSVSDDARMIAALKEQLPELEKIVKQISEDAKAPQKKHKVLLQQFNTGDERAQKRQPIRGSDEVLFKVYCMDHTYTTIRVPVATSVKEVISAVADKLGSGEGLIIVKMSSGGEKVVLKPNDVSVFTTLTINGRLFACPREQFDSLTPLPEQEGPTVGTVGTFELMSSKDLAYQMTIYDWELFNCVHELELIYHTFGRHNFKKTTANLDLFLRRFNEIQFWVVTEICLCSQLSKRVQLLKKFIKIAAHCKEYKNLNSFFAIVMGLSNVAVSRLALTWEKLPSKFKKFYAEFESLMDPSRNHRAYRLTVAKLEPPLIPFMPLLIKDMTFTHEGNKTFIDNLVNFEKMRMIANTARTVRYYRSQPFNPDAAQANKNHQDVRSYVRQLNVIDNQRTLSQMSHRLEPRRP

[4] = target: Rap guanine nucleotide exchange factor 4 (Homo sapiens) (UniProt Q8WZA2); assay: Confirmatory qHTS for antagonist of cAMP-regulated guanine nucleotide exchange factor 4 (EPAC2) (AID 1645885); also: nearly all actives have a fitted effect of over 25% in size; also: potency is read from the fitted curve at half-maximal effect
[5] = target: Rap guanine nucleotide exchange factor 3 (Homo sapiens) (UniProt O95398); assay: Counterscreen qHTS for antagonist of cAMP-regulated guanine nucleotide exchange factor 3 (EPAC1) (AID 1645888)
Summary of the method: (§1)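 Measured: fluorescence of BODIPY-GDP bound to Rap1B, which falls as exchange proceeds. Conditions include 50 uM competing GDP, 5 and 30 min reads, and a later cAMP challenge for antagonist detection.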

[6] = target: Rap guanine nucleotide exchange factor 3 (Homo sapiens) (UniProt O95398); assay: Counterscreen qHTS for agonist of cAMP-regulated guanine nucleotide exchange factor 3 (EPAC1) (AID 1645889); also: nearly all actives have a fitted effect of over 40% in size; also: potency is read from the fitted curve at half-maximal effect
Summary of the method: as §1

[7] = target: Catechol O-methyltransferase (Homo sapiens) (UniProt P21964); assay: Confirmatory Screen for Target Class Profiling of Small Molecule Inhibitors of Methyltransferases (AID 1745852; calls by dose curve; also: potency is read from the fitted curve at half-maximal effect); details: MTase-Glo luminescence, SAH detection, recombinant enzyme; measured here: COMT max response; stronger effect = lower value
Sequence of Catechol O-methyltransferase (Homo sapiens) (P21964 whole entry, looked up): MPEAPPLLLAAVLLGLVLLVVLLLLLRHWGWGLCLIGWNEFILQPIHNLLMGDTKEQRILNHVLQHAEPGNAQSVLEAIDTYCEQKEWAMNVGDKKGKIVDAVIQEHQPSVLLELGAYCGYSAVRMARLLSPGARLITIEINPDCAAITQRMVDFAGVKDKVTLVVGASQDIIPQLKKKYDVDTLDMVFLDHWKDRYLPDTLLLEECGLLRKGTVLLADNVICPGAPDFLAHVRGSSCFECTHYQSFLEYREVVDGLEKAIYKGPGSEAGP

[8] = target: Guanidinoacetate N-methyltransferase (Homo sapiens) (UniProt Q14353); assay: as above; details: activity change, negative = inhibition: at 57.3 µM (top of the series) unless noted
[9] = target: Nicotinamide N-methyltransferase (Homo sapiens) (UniProt P40261); assay: as above; details: MTase-Glo luminescence, SAH detection, recombinant enzyme; measured here: NNMT max response; stronger effect = lower value
Sequence of Nicotinamide N-methyltransferase (Homo sapiens) (P40261 whole entry, looked up): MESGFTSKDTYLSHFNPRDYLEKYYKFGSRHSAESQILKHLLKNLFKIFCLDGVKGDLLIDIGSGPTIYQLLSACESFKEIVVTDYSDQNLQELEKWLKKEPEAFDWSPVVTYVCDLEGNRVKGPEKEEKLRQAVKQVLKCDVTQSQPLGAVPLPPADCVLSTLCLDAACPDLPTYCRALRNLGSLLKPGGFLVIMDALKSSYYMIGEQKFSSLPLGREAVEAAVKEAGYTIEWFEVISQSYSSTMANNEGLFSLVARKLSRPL

[10] = target: Phenylethanolamine N-methyltransferase (Homo sapiens) (UniProt P11086); assay: as above; details: MTase-Glo luminescence, SAH detection, recombinant enzyme; measured here: PNMT max response; stronger effect = lower value
Sequence of Phenylethanolamine N-methyltransferase (Homo sapiens) (P11086 whole entry, looked up): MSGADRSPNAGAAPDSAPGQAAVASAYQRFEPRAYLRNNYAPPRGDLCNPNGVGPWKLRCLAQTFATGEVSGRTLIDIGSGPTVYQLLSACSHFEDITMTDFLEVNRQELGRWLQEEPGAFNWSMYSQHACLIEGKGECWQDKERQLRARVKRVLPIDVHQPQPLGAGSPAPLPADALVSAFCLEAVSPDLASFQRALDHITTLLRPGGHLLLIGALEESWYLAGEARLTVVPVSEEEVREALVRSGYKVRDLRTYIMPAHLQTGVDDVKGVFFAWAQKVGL

[11] = AP1 Signaling Pathway (AID 357; active = well fitted curve in either direction with a large enough effect, not every such curve was filed as active;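 also: ME-180 reporter cells stimulated with EGF at its EC50 level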); details: ME-180 (cervical carcinoma) AP-1-bla reporter, EGF-induced, beta-lactamase ratio, 5 h; at 7.69 µM (top of the series) unless noted
Summary of the method: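 In this screen, ME-180 cells in Opti-MEM with 0.5% dialyzed FBS received EC50 EGF and compound titrations for 5 h. AP-1 reporter beta-lactamase was detected via CCF4 ratio, giving AC50 for positive and negative modulators.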

[12] = NFAT Signaling Pathway (AID 444; active = well fitted curve in either direction with a large enough effect, not every such curve was filed as active;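 also: carbachol stimulus at about its EC50 of 1 µM final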); details: Jurkat NFAT-bla M1, carbachol, beta-lactamase ratio, 5 h; at 7.69 µM (top of the series) unless noted
Summary of the method: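 Jurkat cells carrying an NFAT-driven β-lactamase reporter and co-transfected muscarinic M1 receptor were treated with compound plus carbachol (1 uM final, an EC50 level) for 5 h at 37 °C. CCF4 loading followed for 1 h at RT; 460/530 nm ratio gave %activity.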

[13] = Stat Signaling Pathway (AID 446; active = well fitted curve in either direction with a large enough effect, not every such curve was filed as active;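 also: ME-180 cervical cancer cells given 40 pM IL-6 alongside compound; SIE-controlled beta-lactamase reporter measured as 460/530 nm FRET emission ratio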)
Summary of the method: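 Compound effects on IL-6-induced STAT reporter activity were measured in ME-180 cells. After overnight culture, cells were co-treated with 40 pM IL-6 for 5 hrs before beta-lactamase substrate loading at room temperature.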

[14] = target: Glucocorticoid receptor (Homo sapiens) (UniProt P04150); assay: GR-GFP Redistribution (AID 450;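 active = compounds whose dose series gives a full or clear partial fitted curve of increased nuclear translocation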; also: potency is read from the fitted curve at half-maximal effect); details: U2OS GR-GFP nuclear translocation, laser cytometry, 2 h
Sequence of Glucocorticoid receptor (Homo sapiens) (P04150 whole entry, looked up): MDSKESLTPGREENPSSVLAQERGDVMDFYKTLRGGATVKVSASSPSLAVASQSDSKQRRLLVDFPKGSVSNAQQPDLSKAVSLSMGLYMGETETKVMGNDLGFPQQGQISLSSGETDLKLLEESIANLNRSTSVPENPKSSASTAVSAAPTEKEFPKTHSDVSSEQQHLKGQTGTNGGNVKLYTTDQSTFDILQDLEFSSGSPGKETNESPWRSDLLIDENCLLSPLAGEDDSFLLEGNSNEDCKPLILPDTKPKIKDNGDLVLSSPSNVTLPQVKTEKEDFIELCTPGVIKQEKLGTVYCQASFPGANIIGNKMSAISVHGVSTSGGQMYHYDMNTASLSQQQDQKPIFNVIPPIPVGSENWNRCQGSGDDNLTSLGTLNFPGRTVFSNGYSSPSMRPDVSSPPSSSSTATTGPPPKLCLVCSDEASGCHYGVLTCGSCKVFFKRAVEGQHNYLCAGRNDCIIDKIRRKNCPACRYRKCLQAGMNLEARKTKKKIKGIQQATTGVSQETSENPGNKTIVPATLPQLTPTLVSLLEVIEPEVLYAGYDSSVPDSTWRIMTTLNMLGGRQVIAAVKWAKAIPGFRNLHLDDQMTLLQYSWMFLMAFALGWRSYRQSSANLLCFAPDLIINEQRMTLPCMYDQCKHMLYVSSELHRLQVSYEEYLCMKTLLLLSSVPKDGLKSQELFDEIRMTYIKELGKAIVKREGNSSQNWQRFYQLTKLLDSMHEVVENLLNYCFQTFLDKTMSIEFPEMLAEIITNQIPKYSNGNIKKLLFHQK

[15] = qHTS Assay for Inhibitors of Fructose-1,6-bisphosphate Aldolase from Giardia Lamblia: Mammalian cellular toxicity (AID 2786);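 also: compound exposure lasted 48 h before reading; nearly all actives have a fitted effect of over 60% in size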
Summary of the method: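 Chinese hamster ovary cells (250/well, DMEM with 10% FBS and penicillin/streptomycin) were exposed to compounds for 48 h at 37 °C, 5% CO2. Viability was taken as cellular ATP content, read with ATPlite reagent after 20 min.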

[16] = target: Fructose-bisphosphate aldolase (Giardia intestinalis (strain ATCC 50803 / WB clone C6)) (UniProt A8B2U2); assay: qHTS Assay for Inhibitors of Fructose-1,6-bisphosphate Aldolase from Giardia Lamblia: Primary screen confirmation (AID 2787);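 also: aldolase product measured through coupled diaphorase step turning resazurin into fluorescent resorufin; nearly all actives have a fitted effect of over 45% in size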
Sequence of Fructose-bisphosphate aldolase (Giardia intestinalis (strain ATCC 50803 / WB clone C6)) (A8B2U2 whole entry, looked up): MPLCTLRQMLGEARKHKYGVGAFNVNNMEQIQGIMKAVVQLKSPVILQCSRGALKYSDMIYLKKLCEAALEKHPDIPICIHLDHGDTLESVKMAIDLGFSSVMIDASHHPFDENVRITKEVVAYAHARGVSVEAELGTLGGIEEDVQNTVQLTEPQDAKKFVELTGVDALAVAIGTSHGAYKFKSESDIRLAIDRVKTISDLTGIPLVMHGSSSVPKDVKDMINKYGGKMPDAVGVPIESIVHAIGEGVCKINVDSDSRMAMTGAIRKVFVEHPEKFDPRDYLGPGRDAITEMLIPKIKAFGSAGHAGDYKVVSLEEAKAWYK
Summary of the method: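 FBPA (40 nM in enzyme reagent, with 30 uM ZnCl2) was preincubated 10 min at RT with compound up to 57.5 uM final. Substrate plus coupled detection system was then added, and fluorescence (525/598 nm) was read after 20 min at RT.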

[17] = target: Fructose-bisphosphate aldolase A (Oryctolagus cuniculus) (UniProt P00883); assay: qHTS Assay for Inhibitors of Fructose-1,6-bisphosphate Aldolase from Giardia Lamblia: Rabbit FBPA Selectivity (AID 2794); also: nearly all actives have a fitted effect of over 60% in size
Sequence of Fructose-bisphosphate aldolase A (Oryctolagus cuniculus) (P00883 whole entry, looked up): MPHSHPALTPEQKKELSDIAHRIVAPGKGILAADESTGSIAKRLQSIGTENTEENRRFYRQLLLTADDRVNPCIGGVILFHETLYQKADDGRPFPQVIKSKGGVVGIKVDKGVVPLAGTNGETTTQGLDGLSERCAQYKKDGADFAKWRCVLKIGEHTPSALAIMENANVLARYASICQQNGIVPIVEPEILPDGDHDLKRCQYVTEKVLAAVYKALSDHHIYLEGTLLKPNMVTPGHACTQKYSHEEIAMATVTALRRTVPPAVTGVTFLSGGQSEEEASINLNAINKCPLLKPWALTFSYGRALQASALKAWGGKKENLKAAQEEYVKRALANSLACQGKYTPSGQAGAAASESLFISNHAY
Summary of the method: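 To triage Class I aldolase inhibitors, rabbit FBPA activity is followed through a glyceraldehyde-3-phosphate-linked enzyme cascade feeding AmpLite Red. Compounds (up to 57.5 uM final) sit 10 min with coupling enzymes before substrate; fluorescence is read 20 min later.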

[18] = qHTS Assay for Inhibitors of Fructose-1,6-bisphosphate Aldolase from Giardia Lamblia: Coupling assay counterscreen confirmation (AID 2795); also: nearly all actives have a fitted effect of over 55% in size
Summary of the method: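 Activity against the detection chain, not aldolase, was measured using glyceraldehyde-3-phosphate with GAPDH-based coupling and AmpLite Red. Final compound levels ran up to 57.5 uM; signal was read by fluorescence after 20 min at RT.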

In the case of `CCOC(=O)c1sc2nc(NC(=O)COc3ccccc3)sc2c1C`, the Potency [1] is reported as “inactive”, the Potency [2] is reported as “inactive” and the activation [3] is reported as 1.9% [at 17.1 µM, percent relative to cAMP agonist control] (inactive). The Potency [4] was “inactive”, the activity change, negative = inhibition [5] was -6.87% [at 30.8 µM] (inactive) and the activation [6] was 25% [at 30.8 µM] (inactive).
For `O=C1COc2ccc(C(=O)COC(=O)c3ccc([N+](=O)[O-])cc3Cl)cc2N1`, the Potency [1] was “inactive”, the Potency [2] was “inactive” and the Potency [3] was “inactive”. For the same compound, the Potency [4] was “inactive”, the Potency [5] was “inactive” and the Potency [6] was “inactive”.
In the case of `O=C(NCCc1ccccc1)c1ccc2c(=O)[nH]c3c(C(=O)NCC4CCCO4)sc(=S)n3c2c1` (stereo unspecified), the Potency [1] is reported as 75.7 µM (active), the Potency [2] is reported as “inactive” and the Potency [3] is reported as “inactive”. The Potency [4] was 30.1 µM (active), the Potency [5] was “inactive” and the Potency [6] was “inactive”. For the same compound, the activity [7] was -68.6%, the Potency [8] was 24.1 µM (active) and the activity [9] was -55.9%. It also gave an activity [10] of -66.7%.
In the case of `CCN(CC)c1ccc2cc(-c3nc(-c4cccs4)no3)c(=O)oc2c1`, the Potency [1] is reported as “inactive”, the Potency [2] is reported as 100 µM (active) and the Potency [3] is reported as 35.5 µM (active). For the same compound, the Potency [4] was 3.38 µM (active), the Potency [5] was “inactive” and the Potency [6] was 79.4 µM (active).
For `Cc1ccc2c(c1)NC(=O)C(CC(=O)N(C)Cc1ccccc1)O2` (stereo unspecified), the Potency [1] was “inactive”, the Potency [2] was “inactive” and the activation [3] was 3.24% [at 17.1 µM, percent relative to cAMP agonist control] (inactive). For the same compound, the Potency [4] was “inactive”, the activity change, negative = inhibition [5] was -5.86% [at 30.8 µM] (inactive) and the activation [6] was 9.9% [at 30.8 µM] (inactive).
For `Cc1ccc(NC(=O)CN2C(=O)C(c3ccc(C(C)(C)C)cc3)=NC2(C)C)cc1`, the Potency [1] was “inactive”, the Potency [2] was “inactive” and the Potency [3] was “inactive”. The Potency [4] was “inactive”, the Potency [5] was “inactive” and the Potency [6] was “inactive”.
For `CSCCC(NS(=O)(=O)c1ccc2c(c1)OCCO2)C(=O)N(C)Cc1ccc(F)cc1` (stereo unspecified), the Potency [1] was “inactive”, the Potency [2] was “inactive” and the activation [3] was 1.67% [at 17.1 µM, percent relative to cAMP agonist control] (inactive). For the same compound, the Potency [4] was “inactive”, the activity change, negative = inhibition [5] was -2.77% [at 30.8 µM] (inactive) and the activation [6] was 5.06% [at 30.8 µM] (inactive).
In the case of `O=C(O)CC1Sc2nc3ccccc3n2C1=O` (stereo unspecified), the activity change, negative = inhibition [11] is reported as 12.1% [at 17.2 µM] (inactive), the activity change, negative = inhibition [12] is reported as 6.71% [at 17.2 µM] (inactive) and the outcome [13] is reported as “inactive”. For the same compound, the Potency [14] was > 20.6 µM (inactive), the Potency [1] was “inactive” and the Potency [2] was “inactive”. The activation [3] was 10.5% [at 17.1 µM, percent relative to cAMP agonist control] (inactive), the Potency [4] was “inactive” and the activity change, negative = inhibition [5] was -7.87% [at 30.8 µM] (inactive). For the same compound, the activation [6] was 12.5% [at 30.8 µM] (inactive).
With `O=C1C(=Cc2ccco2)CCC1=Cc1ccco1` the Potency [1] was “inactive”, the Potency [2] was “inactive” and the Potency [3] was “inactive”. For the same compound, the Potency [4] was 60.1 µM (active), the Potency [5] was “inactive” and the Potency [6] was “inactive”.
For `Cc1cc(-c2ccc(F)cc2)n2ncc(-c3ccccc3)c2n1`, the Potency [1] was “inactive”, the Potency [2] was “inactive” and the Potency [3] was “inactive”. The Potency [4] was “inactive”, the Potency [5] was “inactive” and the Potency [6] was “inactive”.
For `O=C(CSC1=NCCS1)N1N=C(c2cccs2)CC1c1ccc(F)cc1` (stereo unspecified), the Potency [1] was “inactive”, the Potency [2] was “inactive” and the activation [3] was 6.13% [at 17.1 µM, percent relative to cAMP agonist control] (inactive). For the same compound, the Potency [4] was “inactive”, the activity change, negative = inhibition [5] was 4.6% [at 30.8 µM] (inactive) and the activation [6] was 21.2% [at 30.8 µM] (inactive).
In the case of `CCc1cc2c(=O)c(-c3nc4ccccc4n3C)coc2c(CN2CCCCC2C)c1O` (stereo unspecified), the Potency [1] is reported as “inactive”, the Potency [2] is reported as “inactive” and the Potency [3] is reported as “inactive”. For the same compound, the Potency [4] was “inactive”, the Potency [5] was “inactive” and the Potency [6] was “inactive”.
In the case of `CCCCn1nnc(NC(=O)c2ccco2)n1`, the Potency [1] is reported as “inactive”, the Potency [2] is reported as “inactive” and the activation [3] is reported as 6.58% [at 17.1 µM, percent relative to cAMP agonist control] (inactive). For the same compound, the Potency [4] was “inactive”, the activity change, negative = inhibition [5] was 4.22% [at 30.8 µM] (inactive) and the activation [6] was 0.136% [at 30.8 µM] (inactive).
With `CCN1C(=O)/C(=C/c2ccc(OCc3ccc(C(=O)O)cc3)c(Cl)c2)NC1=S` the Potency [1] was 42.6 µM (active), the Potency [2] was “inactive” and the Potency [3] was “inactive”. For the same compound, the Potency [4] was “inactive”, the Potency [5] was “inactive” and the Potency [6] was “inactive”.
In the case of `CC(=O)Nc1c(C)nn(-c2ccccc2)c1N1CCC(C(=O)NCc2cccc(F)c2)CC1`, the Potency [1] is reported as “inactive”, the Potency [2] is reported as “inactive” and the Potency [3] is reported as “inactive”. For the same compound, the Potency [4] was “inactive”, the Potency [5] was “inactive” and the Potency [6] was “inactive”.
For `O=c1c(-c2ccc(F)cc2)[n+]([O-])c2ccccc2n1OCc1ccccn1`, the Potency [1] was “inactive”, the Potency [2] was “inactive” and the activation [3] was -8.77% [at 17.1 µM, percent relative to cAMP agonist control] (inactive). The Potency [4] was “inactive”, the activity change, negative = inhibition [5] was 1.53% [at 30.8 µM] (inactive) and the activation [6] was 6.02% [at 30.8 µM] (inactive).
With `CC1Cc2nc(SCC(=O)N3CCCc4ccccc43)n(C)c(=O)c2S1` (stereo unspecified) the Potency [1] was “inactive”, the Potency [2] was “inactive” and the activation [3] was -4.86% [at 17.1 µM, percent relative to cAMP agonist control] (inactive). For the same compound, the Potency [4] was “inactive”, the activity change, negative = inhibition [5] was -11.9% [at 30.8 µM] (inactive) and the activation [6] was 4.66% [at 30.8 µM] (inactive).
In the case of `Cc1[nH]n(-c2ccccc2)c(=O)c1C(c1ccc(C(=O)O)cc1)c1c(C)[nH]n(-c2ccccc2)c1=O`, the Potency [1] is reported as “inactive”, the Potency [2] is reported as “inactive” and the Potency [3] is reported as “inactive”. The Potency [4] was “inactive”, the Potency [5] was “inactive” and the Potency [6] was 1.78 µM (active).
In the case of `CCCc1nc2ccccc2c(=O)n1/N=C/c1ccc(O)c(O)c1`, the outcome [15] is reported as “inactive”, the outcome [16] is reported as “inactive” and the outcome [17] is reported as “inactive”. For the same compound, the outcome [18] was “inactive”, the Potency [1] was “inactive” and the Potency [2] was “inactive”. The Potency [3] was “inactive”, the Potency [4] was “inactive” and the Potency [5] was “inactive”. For the same compound, the Potency [6] was “inactive”.

Source: PubChem BioAssay (NCATS)
